Drawing on PubChem BioAssay AID1256 (The Scripps Research Institute Molecular Screening Center, 2008), this text covers inhibition for one compound.

The other results are listed elsewhere or left out. A number with no mark means an inactive call. No stated cut-off is given here; in the data, active means inhibition above about 20%; inactive means the rest.

This test concerns the target Neuropeptide Y receptor type 1 (Homo sapiens) (UniProt P25929). Put plainly: NPY-Y1 receptor antagonists, selectivity check, counter-screen for NPY-Y2 antagonist project, cell-based (AID 1256).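 Further: cells challenged with NPY then isoproterenol with cAMP sensed through a CNG channel.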 The note with it: cell-based NPY-Y1 antagonism counterscreen; at 3.6 µM; stronger effect = higher value. A general note: A counterscreen serves to expose hits that act by an unwanted route or on another target.

Sequence of Neuropeptide Y receptor type 1 (Homo sapiens) (P25929 whole entry, looked up): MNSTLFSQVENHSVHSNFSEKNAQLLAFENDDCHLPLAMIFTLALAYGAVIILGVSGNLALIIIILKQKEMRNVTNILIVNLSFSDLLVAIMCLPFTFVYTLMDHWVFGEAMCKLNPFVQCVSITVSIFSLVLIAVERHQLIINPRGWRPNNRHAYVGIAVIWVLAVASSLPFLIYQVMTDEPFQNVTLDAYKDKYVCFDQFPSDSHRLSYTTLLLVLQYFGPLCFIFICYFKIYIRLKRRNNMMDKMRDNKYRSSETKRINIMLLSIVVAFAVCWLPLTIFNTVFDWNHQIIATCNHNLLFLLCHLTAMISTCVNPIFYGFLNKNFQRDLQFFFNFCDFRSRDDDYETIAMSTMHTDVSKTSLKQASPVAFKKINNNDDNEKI

Regarding `O=C(COC(=O)c1ccccc1)Nc1ccc(Cl)cc1C(=O)c1ccccc1`, the inhibition was 17.5%.

As usually defined, the inhibition is how much of the control response was suppressed.
